Measured values: ChEMBL document CHEMBL1961873, “Compounds: GSK PKIS; Assays: Nanosyn kinase panel” (2012)

Legend:
[1] = molecular target: Sphingosine kinase 1 (Homo sapiens) (UniProt Q9NYA1); conditions: at 1 µM;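 further: mean SPHK1 inhibition value reported from the GSK PKIS kinase panel screen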
[2] = molecular target: T1, Sphingosine kinase 2 (Homo sapiens) (UniProt Q9NRA0); conditions: at 0.1 µM
T1 sequence (whole entry): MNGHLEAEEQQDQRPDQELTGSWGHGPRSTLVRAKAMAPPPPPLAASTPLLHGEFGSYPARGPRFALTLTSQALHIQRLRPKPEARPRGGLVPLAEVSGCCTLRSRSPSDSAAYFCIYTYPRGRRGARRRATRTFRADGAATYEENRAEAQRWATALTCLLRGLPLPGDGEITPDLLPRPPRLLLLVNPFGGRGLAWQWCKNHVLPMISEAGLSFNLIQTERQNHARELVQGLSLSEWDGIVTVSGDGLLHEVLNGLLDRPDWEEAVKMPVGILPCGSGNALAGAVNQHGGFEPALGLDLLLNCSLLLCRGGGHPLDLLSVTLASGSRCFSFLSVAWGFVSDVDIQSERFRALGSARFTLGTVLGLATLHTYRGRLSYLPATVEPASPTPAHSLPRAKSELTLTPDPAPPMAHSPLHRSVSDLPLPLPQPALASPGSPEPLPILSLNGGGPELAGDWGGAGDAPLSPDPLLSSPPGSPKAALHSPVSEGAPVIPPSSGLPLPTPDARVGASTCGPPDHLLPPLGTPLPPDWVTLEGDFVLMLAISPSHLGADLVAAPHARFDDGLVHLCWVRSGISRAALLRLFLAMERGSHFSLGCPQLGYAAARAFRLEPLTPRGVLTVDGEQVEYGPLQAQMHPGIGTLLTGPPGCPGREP

[3] = molecular target: T1, Sphingosine kinase 2 (Homo sapiens); conditions: at 1 µM
[4] = molecular target: Casein kinase II subunit alpha (Homo sapiens) (UniProt P68400); conditions: at 0.1 µM
Casein kinase II subunit alpha (Homo sapiens), sequence (P68400 whole entry, looked up): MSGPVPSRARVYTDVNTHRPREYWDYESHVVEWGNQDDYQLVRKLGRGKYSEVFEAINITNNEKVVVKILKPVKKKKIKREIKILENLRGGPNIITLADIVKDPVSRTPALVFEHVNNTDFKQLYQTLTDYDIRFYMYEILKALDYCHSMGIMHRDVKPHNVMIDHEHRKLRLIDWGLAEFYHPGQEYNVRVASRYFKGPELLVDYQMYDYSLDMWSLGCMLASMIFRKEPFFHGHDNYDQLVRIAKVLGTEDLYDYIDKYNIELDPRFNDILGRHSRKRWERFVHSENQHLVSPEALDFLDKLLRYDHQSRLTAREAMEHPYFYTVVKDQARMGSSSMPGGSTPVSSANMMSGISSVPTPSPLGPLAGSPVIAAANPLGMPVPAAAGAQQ

[5] = molecular target: Casein kinase II subunit alpha (Homo sapiens) (UniProt P68400); conditions: at 1 µM
[6] = molecular target: T2, Inhibitor of nuclear factor kappa-B kinase subunit alpha (Homo sapiens) (UniProt O15111); conditions: at 0.1 µM
T2 sequence (whole entry): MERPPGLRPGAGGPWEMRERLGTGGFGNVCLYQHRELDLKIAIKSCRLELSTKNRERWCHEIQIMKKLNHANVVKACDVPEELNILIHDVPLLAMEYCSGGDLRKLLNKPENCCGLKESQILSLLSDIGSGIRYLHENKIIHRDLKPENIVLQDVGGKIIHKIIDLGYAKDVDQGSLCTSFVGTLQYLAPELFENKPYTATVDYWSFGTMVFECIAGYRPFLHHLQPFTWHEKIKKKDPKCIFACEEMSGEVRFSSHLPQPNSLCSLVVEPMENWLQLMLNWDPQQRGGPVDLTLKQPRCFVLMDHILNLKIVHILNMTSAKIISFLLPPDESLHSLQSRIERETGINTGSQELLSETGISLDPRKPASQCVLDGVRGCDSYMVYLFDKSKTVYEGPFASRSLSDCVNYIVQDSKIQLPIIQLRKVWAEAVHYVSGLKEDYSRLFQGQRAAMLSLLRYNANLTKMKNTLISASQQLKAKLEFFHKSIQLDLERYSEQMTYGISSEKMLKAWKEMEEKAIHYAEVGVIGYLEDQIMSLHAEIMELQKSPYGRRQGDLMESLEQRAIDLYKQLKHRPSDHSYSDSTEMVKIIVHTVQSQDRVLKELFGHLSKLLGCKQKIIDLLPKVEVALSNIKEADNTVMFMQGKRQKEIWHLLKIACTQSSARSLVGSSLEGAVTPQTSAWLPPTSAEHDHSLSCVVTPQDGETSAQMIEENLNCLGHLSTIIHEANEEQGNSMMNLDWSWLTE

[7] = molecular target: T2, Inhibitor of nuclear factor kappa-B kinase subunit alpha (Homo sapiens); conditions: at 1 µM
[8] = molecular target: T3, Inhibitor of nuclear factor kappa-B kinase subunit beta (Homo sapiens) (UniProt O14920); conditions: at 0.1 µM
T3 sequence (whole entry): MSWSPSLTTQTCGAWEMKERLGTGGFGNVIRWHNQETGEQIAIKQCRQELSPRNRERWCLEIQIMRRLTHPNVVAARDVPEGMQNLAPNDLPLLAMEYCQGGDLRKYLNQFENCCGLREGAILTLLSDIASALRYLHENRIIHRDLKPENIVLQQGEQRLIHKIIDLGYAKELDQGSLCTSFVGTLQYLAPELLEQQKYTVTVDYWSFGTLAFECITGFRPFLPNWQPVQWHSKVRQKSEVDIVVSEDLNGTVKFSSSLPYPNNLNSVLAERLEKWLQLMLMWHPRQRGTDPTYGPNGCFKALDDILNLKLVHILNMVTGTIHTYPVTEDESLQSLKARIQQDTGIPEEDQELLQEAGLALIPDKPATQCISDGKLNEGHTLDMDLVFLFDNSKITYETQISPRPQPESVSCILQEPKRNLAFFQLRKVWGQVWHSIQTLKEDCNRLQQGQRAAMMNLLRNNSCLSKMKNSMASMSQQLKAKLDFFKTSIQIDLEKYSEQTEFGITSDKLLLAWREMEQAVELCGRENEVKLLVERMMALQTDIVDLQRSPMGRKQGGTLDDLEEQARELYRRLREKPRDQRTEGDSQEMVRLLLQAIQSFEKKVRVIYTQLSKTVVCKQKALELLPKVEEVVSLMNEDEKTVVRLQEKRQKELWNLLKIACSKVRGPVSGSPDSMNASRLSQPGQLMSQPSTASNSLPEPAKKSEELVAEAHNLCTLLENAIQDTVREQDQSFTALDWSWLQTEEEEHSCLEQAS

[9] = molecular target: T3, Inhibitor of nuclear factor kappa-B kinase subunit beta (Homo sapiens); conditions: at 1 µM
[10] = molecular target: T4, Inhibitor of nuclear factor kappa-B kinase subunit epsilon (Homo sapiens) (UniProt Q14164); conditions: at 0.1 µM
T4 sequence (whole entry): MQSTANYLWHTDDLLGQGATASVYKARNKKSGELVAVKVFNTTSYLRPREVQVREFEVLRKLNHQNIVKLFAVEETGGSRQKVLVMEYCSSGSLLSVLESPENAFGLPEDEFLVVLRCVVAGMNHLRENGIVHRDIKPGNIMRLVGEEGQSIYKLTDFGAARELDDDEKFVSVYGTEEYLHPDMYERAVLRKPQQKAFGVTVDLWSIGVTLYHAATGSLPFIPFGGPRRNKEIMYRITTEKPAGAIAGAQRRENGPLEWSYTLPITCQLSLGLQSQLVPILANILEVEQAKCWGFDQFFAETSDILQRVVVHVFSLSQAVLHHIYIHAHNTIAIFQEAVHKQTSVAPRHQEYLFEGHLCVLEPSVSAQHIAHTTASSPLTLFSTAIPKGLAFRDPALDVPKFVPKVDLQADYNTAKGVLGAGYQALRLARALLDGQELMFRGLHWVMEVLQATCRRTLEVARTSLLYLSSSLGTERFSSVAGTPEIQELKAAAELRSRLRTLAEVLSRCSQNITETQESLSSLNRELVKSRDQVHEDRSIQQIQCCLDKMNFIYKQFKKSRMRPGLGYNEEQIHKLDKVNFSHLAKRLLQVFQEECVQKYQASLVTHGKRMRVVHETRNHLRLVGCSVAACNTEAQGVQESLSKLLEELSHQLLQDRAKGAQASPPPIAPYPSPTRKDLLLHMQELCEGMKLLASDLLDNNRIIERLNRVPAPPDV

[11] = molecular target: T4, Inhibitor of nuclear factor kappa-B kinase subunit epsilon (Homo sapiens); conditions: at 1 µM
[12] = molecular target: T5, Serine/threonine-protein kinase Nek1 (Homo sapiens) (UniProt Q96PY6); conditions: at 0.1 µM
T5 sequence (whole entry): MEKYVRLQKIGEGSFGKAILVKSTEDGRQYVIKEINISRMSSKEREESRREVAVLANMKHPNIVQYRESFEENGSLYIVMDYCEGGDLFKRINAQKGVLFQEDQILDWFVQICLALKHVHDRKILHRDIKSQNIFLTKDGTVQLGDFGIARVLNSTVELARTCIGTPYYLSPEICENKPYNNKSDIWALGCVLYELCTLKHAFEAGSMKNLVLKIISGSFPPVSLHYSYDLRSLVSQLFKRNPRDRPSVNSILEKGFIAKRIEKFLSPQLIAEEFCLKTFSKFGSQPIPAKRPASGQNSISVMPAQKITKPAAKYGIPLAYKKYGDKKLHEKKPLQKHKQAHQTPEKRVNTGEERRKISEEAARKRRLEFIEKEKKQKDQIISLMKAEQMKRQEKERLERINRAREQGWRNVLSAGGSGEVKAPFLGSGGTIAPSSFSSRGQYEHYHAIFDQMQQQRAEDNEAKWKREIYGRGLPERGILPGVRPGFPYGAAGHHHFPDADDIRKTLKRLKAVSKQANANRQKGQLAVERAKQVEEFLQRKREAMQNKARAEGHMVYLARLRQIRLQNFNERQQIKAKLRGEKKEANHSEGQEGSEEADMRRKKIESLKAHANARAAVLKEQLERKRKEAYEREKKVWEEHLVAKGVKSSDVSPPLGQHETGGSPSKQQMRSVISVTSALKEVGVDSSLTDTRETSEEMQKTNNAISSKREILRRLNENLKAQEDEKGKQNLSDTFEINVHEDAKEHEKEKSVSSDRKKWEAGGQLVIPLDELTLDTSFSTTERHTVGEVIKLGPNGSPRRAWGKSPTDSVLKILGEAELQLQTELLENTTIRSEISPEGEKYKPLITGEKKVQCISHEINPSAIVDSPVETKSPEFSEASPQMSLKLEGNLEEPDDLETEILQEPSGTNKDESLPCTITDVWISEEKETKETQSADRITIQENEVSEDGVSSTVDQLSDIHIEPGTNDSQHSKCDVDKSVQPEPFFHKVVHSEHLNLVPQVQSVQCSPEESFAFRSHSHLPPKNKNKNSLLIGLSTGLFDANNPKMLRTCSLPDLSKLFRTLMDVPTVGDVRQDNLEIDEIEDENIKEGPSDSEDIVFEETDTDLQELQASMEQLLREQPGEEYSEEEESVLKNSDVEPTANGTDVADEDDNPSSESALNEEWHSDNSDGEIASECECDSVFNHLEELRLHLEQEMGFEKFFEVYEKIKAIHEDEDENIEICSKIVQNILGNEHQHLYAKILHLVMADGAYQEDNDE

[13] = molecular target: T5, Serine/threonine-protein kinase Nek1 (Homo sapiens); conditions: at 1 µM
[14] = molecular target: T6, Serine/threonine-protein kinase Nek2 (Homo sapiens) (UniProt P51955); conditions: at 0.1 µM
T6 sequence (whole entry): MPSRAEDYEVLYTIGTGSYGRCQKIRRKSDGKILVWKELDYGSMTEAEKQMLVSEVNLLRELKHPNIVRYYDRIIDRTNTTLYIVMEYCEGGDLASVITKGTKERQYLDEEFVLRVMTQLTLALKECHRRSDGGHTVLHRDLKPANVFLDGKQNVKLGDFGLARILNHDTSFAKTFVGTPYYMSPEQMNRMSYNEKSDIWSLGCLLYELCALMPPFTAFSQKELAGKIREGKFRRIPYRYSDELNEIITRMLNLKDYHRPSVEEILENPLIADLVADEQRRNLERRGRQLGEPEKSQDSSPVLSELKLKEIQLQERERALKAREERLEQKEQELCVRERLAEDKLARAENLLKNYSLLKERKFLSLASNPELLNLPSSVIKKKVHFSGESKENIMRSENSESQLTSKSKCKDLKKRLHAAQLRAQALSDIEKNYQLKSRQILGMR

[15] = molecular target: T6, Serine/threonine-protein kinase Nek2 (Homo sapiens); conditions: at 1 µM
[16] = molecular target: Serine/threonine-protein kinase Nek6 (Homo sapiens) (UniProt Q9HC98); conditions: at 0.1 µM
Serine/threonine-protein kinase Nek6 (Homo sapiens), sequence (Q9HC98 whole entry): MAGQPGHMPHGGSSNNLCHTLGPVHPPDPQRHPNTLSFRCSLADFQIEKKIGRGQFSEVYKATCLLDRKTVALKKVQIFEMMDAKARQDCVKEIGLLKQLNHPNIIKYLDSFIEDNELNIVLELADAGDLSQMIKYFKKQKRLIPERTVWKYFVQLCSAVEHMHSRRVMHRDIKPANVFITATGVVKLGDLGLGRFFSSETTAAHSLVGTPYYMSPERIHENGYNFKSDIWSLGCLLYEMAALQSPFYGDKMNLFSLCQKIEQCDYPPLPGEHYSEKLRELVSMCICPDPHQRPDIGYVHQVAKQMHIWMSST

[17] = molecular target: Serine/threonine-protein kinase Nek6 (Homo sapiens) (UniProt Q9HC98); conditions: at 1 µM
[18] = molecular target: Serine/threonine-protein kinase Nek7 (Homo sapiens) (UniProt Q8TDX7); conditions: at 0.1 µM
Serine/threonine-protein kinase Nek7 (Homo sapiens), sequence (Q8TDX7 whole entry, looked up): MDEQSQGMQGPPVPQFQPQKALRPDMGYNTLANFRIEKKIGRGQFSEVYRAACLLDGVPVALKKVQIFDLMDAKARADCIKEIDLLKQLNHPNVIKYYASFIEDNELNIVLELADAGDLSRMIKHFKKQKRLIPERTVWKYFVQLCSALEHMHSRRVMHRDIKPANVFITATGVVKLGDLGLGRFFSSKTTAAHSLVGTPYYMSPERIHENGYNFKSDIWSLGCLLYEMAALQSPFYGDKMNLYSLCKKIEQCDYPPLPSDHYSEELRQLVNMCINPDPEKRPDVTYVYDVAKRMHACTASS

[19] = molecular target: Serine/threonine-protein kinase Nek7 (Homo sapiens) (UniProt Q8TDX7); conditions: at 1 µM
[20] = molecular target: T7, Serine/threonine-protein kinase Nek9 (Homo sapiens) (UniProt Q8TD19); conditions: at 0.1 µM;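 further: reported value is the mean percent inhibition of NEK9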
T7 sequence (whole entry): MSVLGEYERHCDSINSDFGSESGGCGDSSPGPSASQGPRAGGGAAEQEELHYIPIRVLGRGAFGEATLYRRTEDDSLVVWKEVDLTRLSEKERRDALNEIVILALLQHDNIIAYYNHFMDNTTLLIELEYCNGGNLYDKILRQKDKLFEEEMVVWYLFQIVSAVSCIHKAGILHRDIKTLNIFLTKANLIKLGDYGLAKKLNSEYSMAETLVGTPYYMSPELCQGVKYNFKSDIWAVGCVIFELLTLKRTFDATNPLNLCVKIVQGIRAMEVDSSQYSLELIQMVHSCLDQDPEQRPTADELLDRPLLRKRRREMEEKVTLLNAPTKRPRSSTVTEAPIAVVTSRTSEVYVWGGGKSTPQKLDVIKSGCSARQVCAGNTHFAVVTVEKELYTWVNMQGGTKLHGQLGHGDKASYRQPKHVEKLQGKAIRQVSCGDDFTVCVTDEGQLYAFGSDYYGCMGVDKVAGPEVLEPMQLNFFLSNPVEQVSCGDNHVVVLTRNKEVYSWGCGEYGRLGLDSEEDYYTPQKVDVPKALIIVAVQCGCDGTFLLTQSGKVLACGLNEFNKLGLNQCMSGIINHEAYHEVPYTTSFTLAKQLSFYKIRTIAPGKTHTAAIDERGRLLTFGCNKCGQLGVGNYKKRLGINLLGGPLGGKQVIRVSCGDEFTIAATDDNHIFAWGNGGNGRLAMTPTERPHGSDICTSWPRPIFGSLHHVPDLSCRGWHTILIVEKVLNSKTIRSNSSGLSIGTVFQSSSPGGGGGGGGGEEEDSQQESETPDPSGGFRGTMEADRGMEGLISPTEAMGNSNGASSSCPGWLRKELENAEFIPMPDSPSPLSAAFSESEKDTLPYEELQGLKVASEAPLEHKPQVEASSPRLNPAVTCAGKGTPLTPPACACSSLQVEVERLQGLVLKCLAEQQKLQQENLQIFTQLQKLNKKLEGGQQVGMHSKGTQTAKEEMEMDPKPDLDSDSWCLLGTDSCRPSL

Sphingosine kinase 1 (Homo sapiens), sequence (Q9NYA1 whole entry): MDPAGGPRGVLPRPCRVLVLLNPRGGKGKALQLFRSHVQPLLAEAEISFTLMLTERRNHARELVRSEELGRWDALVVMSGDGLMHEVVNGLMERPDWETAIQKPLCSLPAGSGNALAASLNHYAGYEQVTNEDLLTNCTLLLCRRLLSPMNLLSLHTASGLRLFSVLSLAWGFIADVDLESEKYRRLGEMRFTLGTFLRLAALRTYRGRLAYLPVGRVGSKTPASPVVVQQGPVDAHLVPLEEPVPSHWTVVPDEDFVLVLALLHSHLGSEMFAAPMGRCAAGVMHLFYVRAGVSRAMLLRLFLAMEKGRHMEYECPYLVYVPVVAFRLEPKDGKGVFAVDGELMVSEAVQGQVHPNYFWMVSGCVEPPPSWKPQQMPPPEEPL

## ON=C1CCc2cc(-c3nc(C4CCNCC4)[nH]c3-c3ccncc3)ccc21
[1]
  inhibition: -2.71%
[2]
  inhibition: 0.13%
[3]
  inhibition: -0.91%
[4]
  inhibition: -3.67%
[5]
  inhibition: -3.6%
[6]
  inhibition: -9.89%
[7]
  inhibition: -1.59%
[8]
  inhibition: 6.16%
[9]
  inhibition: 4.62%
[10]
  inhibition: 1.88%
[11]
  inhibition: 2.68%
[12]
  inhibition: 0.37%
[13]
  inhibition: -0.17%
[14]
  inhibition: 0.86%
[15]
  inhibition: 1.18%
[16]
  inhibition: -0.82%
[17]
  inhibition: -3.55%
[18]
  inhibition: 2.03%
[19]
  inhibition: 0.72%
[20]
  inhibition: 4.01%
